From PMC11006913
Residue numbers refer to the chain shown, from its start.

Tests used:
Test in all cases: PBM; 200 nM protein, PBS
Settings in all cases: dsDNA, one strand shown
VENTX [1] = biological target: T1, VENTX (Homo sapiens, UniProt O95231 78-163, R121Q)
T1 sequence: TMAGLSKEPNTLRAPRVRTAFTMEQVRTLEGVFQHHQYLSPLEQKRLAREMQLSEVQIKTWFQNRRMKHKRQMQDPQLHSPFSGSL

HOXA7 [2] = biological target: HOXA7 (Homo sapiens, UniProt P31268 116-202)
VENTX [3] = biological target: T2, VENTX (Homo sapiens, UniProt O95231 78-163, Y115F)
T2 sequence: T1 sequence with Y38F, Q44R

HOXA7 [4] = biological target: HOXA7 (Homo sapiens, UniProt P31268 116-202, W177C)
HOXA4 = HOXA4 (Homo sapiens, UniProt Q00056 201-287, W262F)
PAX4 [5] = biological target: T3, PAX4 (Homo sapiens, UniProt O43316 9-242, F177V)
T3 sequence: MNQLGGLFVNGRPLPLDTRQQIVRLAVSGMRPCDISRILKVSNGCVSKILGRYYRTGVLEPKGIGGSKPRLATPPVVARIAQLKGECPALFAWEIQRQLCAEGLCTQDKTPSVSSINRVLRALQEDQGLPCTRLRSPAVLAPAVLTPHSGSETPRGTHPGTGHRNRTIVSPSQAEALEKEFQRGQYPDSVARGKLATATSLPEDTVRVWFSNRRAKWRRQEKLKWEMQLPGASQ

PAX4 [6] = biological target: T4, PAX4 (Homo sapiens, UniProt O43316 9-242, F177Y)
T4 sequence: T3 sequence with V169Y

HOXB6 [7] = biological target: HOXB6 (Homo sapiens, UniProt P17509 132-218, K202E)
HOXB6 [8] = biological target: HOXB6 (Homo sapiens, UniProt P17509 132-218)
ALX3 = ALX3 (Homo sapiens, UniProt O95076 139-225, N203S)
VAX1 [9] = biological target: VAX1 (Homo sapiens, UniProt Q5SQQ9 86-172)
VAX1 [10] = biological target: VAX1 (Homo sapiens, UniProt Q5SQQ9 86-172, T142I)
VAX1 [11] = biological target: VAX1 (Homo sapiens, UniProt Q5SQQ9 86-172, K157R)
HOXA2 [12] = biological target: HOXA2 (Homo sapiens, UniProt O43364 129-215, R185T)
HOXA2 [13] = biological target: HOXA2 (Homo sapiens, UniProt O43364 129-215, R185K)
HOXA2 [14] = biological target: HOXA2 (Homo sapiens, UniProt O43364 129-215, Y150S)
HOXA2 [15] = biological target: HOXA2 (Homo sapiens, UniProt O43364 129-215)
Chain of HOXA2 (Homo sapiens, UniProt O43364 129-215) (O43364 129-215): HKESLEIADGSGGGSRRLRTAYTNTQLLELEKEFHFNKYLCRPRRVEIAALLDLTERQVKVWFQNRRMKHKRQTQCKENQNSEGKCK

Chain of HOXA2 (Homo sapiens, UniProt O43364 129-215, R185K) (O43364 129-215 R185K): as the sequence (O43364 129-215) above, with R57K counted along it
Chain of HOXA2 (Homo sapiens, UniProt O43364 129-215, R185T) (O43364 129-215 R185T): as the sequence (O43364 129-215) above, with R57T counted along it
Chain of HOXB6 (Homo sapiens, UniProt P17509 132-218, K202E) (P17509 132-218 K202E): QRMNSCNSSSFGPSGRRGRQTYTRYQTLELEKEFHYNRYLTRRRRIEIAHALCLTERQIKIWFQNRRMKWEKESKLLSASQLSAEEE
Chain of HOXA2 (Homo sapiens, UniProt O43364 129-215, Y150S) (O43364 129-215 Y150S): as the sequence (O43364 129-215) above, with Y22S counted along it
Chain of HOXA7 (Homo sapiens, UniProt P31268 116-202, W177C) (P31268 116-202 W177C): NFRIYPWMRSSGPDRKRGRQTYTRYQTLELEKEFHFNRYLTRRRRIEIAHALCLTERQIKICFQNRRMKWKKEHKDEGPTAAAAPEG
Chain of HOXA7 (Homo sapiens, UniProt P31268 116-202) (P31268 116-202): as the sequence (P31268 116-202 W177C) above, with C62W counted along it
Chain of HOXA4 (Q00056 201-287 W262F): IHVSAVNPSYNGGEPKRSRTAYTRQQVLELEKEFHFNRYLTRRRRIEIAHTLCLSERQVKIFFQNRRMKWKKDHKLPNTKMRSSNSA
Chain of HOXB6 (Homo sapiens, UniProt P17509 132-218) (P17509 132-218): as the sequence (P17509 132-218 K202E) above, with E71K counted along it
Chain of VAX1 (Homo sapiens, UniProt Q5SQQ9 86-172, K157R) (Q5SQQ9 86-172 K157R): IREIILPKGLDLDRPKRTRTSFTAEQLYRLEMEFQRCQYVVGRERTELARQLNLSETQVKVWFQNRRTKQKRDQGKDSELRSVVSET
Chain of ALX3 (O95076 139-225 N203S): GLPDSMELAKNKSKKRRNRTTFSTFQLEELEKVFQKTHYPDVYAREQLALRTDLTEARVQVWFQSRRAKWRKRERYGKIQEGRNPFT
Chain of VAX1 (Homo sapiens, UniProt Q5SQQ9 86-172, T142I) (Q5SQQ9 86-172 T142I): as the sequence (Q5SQQ9 86-172 K157R) above, with T57I, R72K counted along it
Chain of VAX1 (Homo sapiens, UniProt Q5SQQ9 86-172) (Q5SQQ9 86-172): as the sequence (Q5SQQ9 86-172 K157R) above, with R72K counted along it

With CCTAGCTC as the sequence, how does the binding signal (VENTX [1]) read?
The binding signal was 8.35 upbm affinity estimate (log intensity, higher = more binding, comparable within an allelic series).

And the binding signal (HOXA7 [2])?
The binding signal was 8.59 upbm affinity estimate (log intensity, higher = more binding, comparable within an allelic series).

What about the binding signal (VENTX [3]) of the same sequence?
The binding signal was 8.28 upbm affinity estimate (log intensity, higher = more binding, comparable within an allelic series).

And the binding signal (HOXA7 [4])?
The binding signal was 8.42 upbm affinity estimate (log intensity, higher = more binding, comparable within an allelic series).

What about the binding signal (HOXA4) of the same sequence?
The binding signal was 9.87 upbm affinity estimate (log intensity, higher = more binding, comparable within an allelic series).

With AGGGTCCC as the sequence, how does the binding signal (HOXA4) read?
Its binding signal is 9.78 upbm affinity estimate (log intensity, higher = more binding, comparable within an allelic series).

Which results are given for CGGGCCCG?
binding signal (HOXA7 [2]): 8.8 upbm affinity estimate (log intensity, higher = more binding, comparable within an allelic series); binding signal (PAX4 [5]): 9.21 upbm affinity estimate (log intensity, higher = more binding, comparable within an allelic series); binding signal (PAX4 [6]): 9.11 upbm affinity estimate (log intensity, higher = more binding, comparable within an allelic series); binding signal (HOXA7 [4]): 8.26 upbm affinity estimate (log intensity, higher = more binding, comparable within an allelic series)

Which binding signal (HOXB6 [7]) does the source give for GCCCCCCA here?
Its binding signal is 8.7 upbm affinity estimate (log intensity, higher = more binding, comparable within an allelic series).

And the binding signal (HOXA4)?
Its binding signal is 9.58 upbm affinity estimate (log intensity, higher = more binding, comparable within an allelic series).

And the binding signal (HOXB6 [8])?
The binding signal was 8.91 upbm affinity estimate (log intensity, higher = more binding, comparable within an allelic series).

With ACAATTAT as the sequence, how does the binding signal (HOXB6 [7]) read?
Its binding signal is 9.99 upbm affinity estimate (log intensity, higher = more binding, comparable within an allelic series).

And the binding signal (PAX4 [5])?
The binding signal was 10.6 upbm affinity estimate (log intensity, higher = more binding, comparable within an allelic series).

And the binding signal (ALX3)?
The binding signal was 8.71 upbm affinity estimate (log intensity, higher = more binding, comparable within an allelic series).

What does the source list for GCCAGCCC?
binding signal (VAX1 [9]): 7.02 upbm affinity estimate (log intensity, higher = more binding, comparable within an allelic series); binding signal (VAX1 [10]): 7.2 upbm affinity estimate (log intensity, higher = more binding, comparable within an allelic series); binding signal (VAX1 [11]): 7.16 upbm affinity estimate (log intensity, higher = more binding, comparable within an allelic series)

GTCCTGCA was tested. Which binding signal (VENTX [1]) did it give?
The binding signal was 8.28 upbm affinity estimate (log intensity, higher = more binding, comparable within an allelic series).

And the binding signal (VENTX [3])?
The binding signal was 8.13 upbm affinity estimate (log intensity, higher = more binding, comparable within an allelic series).

What does the source list for AAGCTGGC?
binding signal (HOXA7 [2]): 8.32 upbm affinity estimate (log intensity, higher = more binding, comparable within an allelic series); binding signal (HOXA7 [4]): 8.3 upbm affinity estimate (log intensity, higher = more binding, comparable within an allelic series)

Which binding signal (HOXA7 [2]) does the source give for ATAATTGC here?
The binding signal was 11.5 upbm affinity estimate (log intensity, higher = more binding, comparable within an allelic series).

What about the binding signal (HOXB6 [7]) of the same sequence?
The binding signal was 9.97 upbm affinity estimate (log intensity, higher = more binding, comparable within an allelic series).

And the binding signal (HOXA2 [12])?
Its binding signal is 12.4 upbm affinity estimate (log intensity, higher = more binding, comparable within an allelic series).

What about the binding signal (HOXA2 [13]) of the same sequence?
The binding signal was 13.2 upbm affinity estimate (log intensity, higher = more binding, comparable within an allelic series).

And the binding signal (HOXA2 [14])?
The binding signal was 10.8 upbm affinity estimate (log intensity, higher = more binding, comparable within an allelic series).

And the binding signal (HOXA7 [4])?
Its binding signal is 8.84 upbm affinity estimate (log intensity, higher = more binding, comparable within an allelic series).

What about the binding signal (HOXA2 [15]) of the same sequence?
The binding signal was 12.2 upbm affinity estimate (log intensity, higher = more binding, comparable within an allelic series).

What about the binding signal (HOXB6 [8]) of the same sequence?
Its binding signal is 12 upbm affinity estimate (log intensity, higher = more binding, comparable within an allelic series).

How did the binding signal (HOXA7 [2]) turn out when CTGCATTA was run?
The binding signal was 9.13 upbm affinity estimate (log intensity, higher = more binding, comparable within an allelic series).

What about the binding signal (HOXA2 [12]) of the same sequence?
The binding signal was 9.52 upbm affinity estimate (log intensity, higher = more binding, comparable within an allelic series).

What about the binding signal (HOXA2 [13]) of the same sequence?
The binding signal was 11.7 upbm affinity estimate (log intensity, higher = more binding, comparable within an allelic series).

What about the binding signal (HOXA2 [14]) of the same sequence?
Its binding signal is 10.6 upbm affinity estimate (log intensity, higher = more binding, comparable within an allelic series).

And the binding signal (HOXA7 [4])?
The binding signal was 8.56 upbm affinity estimate (log intensity, higher = more binding, comparable within an allelic series).

What about the binding signal (HOXA2 [15]) of the same sequence?
Its binding signal is 9.83 upbm affinity estimate (log intensity, higher = more binding, comparable within an allelic series).

What does the source list for GCAGGCGC?
binding signal (HOXA2 [12]): 6.79 upbm affinity estimate (log intensity, higher = more binding, comparable within an allelic series); binding signal (HOXA2 [13]): 10 upbm affinity estimate (log intensity, higher = more binding, comparable within an allelic series); binding signal (HOXA2 [14]): 10.3 upbm affinity estimate (log intensity, higher = more binding, comparable within an allelic series); binding signal (HOXA4): 9.73 upbm affinity estimate (log intensity, higher = more binding, comparable within an allelic series); binding signal (HOXA2 [15]): 6.79 upbm affinity estimate (log intensity, higher = more binding, comparable within an allelic series)

With TCCCCCCA as the sequence, how does the binding signal (HOXA2 [12]) read?
The binding signal was 7.32 upbm affinity estimate (log intensity, higher = more binding, comparable within an allelic series).

And the binding signal (HOXA2 [13])?
Its binding signal is 10.4 upbm affinity estimate (log intensity, higher = more binding, comparable within an allelic series).

What about the binding signal (HOXA2 [14]) of the same sequence?
The binding signal was 10.2 upbm affinity estimate (log intensity, higher = more binding, comparable within an allelic series).

And the binding signal (HOXA4)?
Its binding signal is 9.56 upbm affinity estimate (log intensity, higher = more binding, comparable within an allelic series).

What about the binding signal (HOXA2 [15]) of the same sequence?
Its binding signal is 7.41 upbm affinity estimate (log intensity, higher = more binding, comparable within an allelic series).

CCGAGGCC was tested. Which binding signal (HOXA2 [12]) did it give?
Its binding signal is 7.28 upbm affinity estimate (log intensity, higher = more binding, comparable within an allelic series).

And the binding signal (HOXA2 [13])?
Its binding signal is 10.4 upbm affinity estimate (log intensity, higher = more binding, comparable within an allelic series).

What about the binding signal (HOXA2 [14]) of the same sequence?
The binding signal was 10.4 upbm affinity estimate (log intensity, higher = more binding, comparable within an allelic series).

What about the binding signal (HOXA2 [15]) of the same sequence?
Its binding signal is 7.27 upbm affinity estimate (log intensity, higher = more binding, comparable within an allelic series).

Which binding signal (HOXB6 [7]) does the source give for AGAGGACC here?
The binding signal was 9.07 upbm affinity estimate (log intensity, higher = more binding, comparable within an allelic series).

And the binding signal (HOXB6 [8])?
Its binding signal is 8.88 upbm affinity estimate (log intensity, higher = more binding, comparable within an allelic series).

AATTATCA was tested. Which binding signal (PAX4 [6]) did it give?
The binding signal was 10.9 upbm affinity estimate (log intensity, higher = more binding, comparable within an allelic series).

With CACGGCGG as the sequence, how does the binding signal (HOXB6 [7]) read?
The binding signal was 9.01 upbm affinity estimate (log intensity, higher = more binding, comparable within an allelic series).

What about the binding signal (HOXB6 [8]) of the same sequence?
The binding signal was 8.99 upbm affinity estimate (log intensity, higher = more binding, comparable within an allelic series).

CAGGCCGG was tested. Which binding signal (HOXB6 [7]) did it give?
The binding signal was 8.91 upbm affinity estimate (log intensity, higher = more binding, comparable within an allelic series).

What about the binding signal (HOXA2 [12]) of the same sequence?
The binding signal was 7.05 upbm affinity estimate (log intensity, higher = more binding, comparable within an allelic series).

And the binding signal (HOXA2 [13])?
Its binding signal is 10.1 upbm affinity estimate (log intensity, higher = more binding, comparable within an allelic series).

What about the binding signal (HOXA2 [14]) of the same sequence?
The binding signal was 10.3 upbm affinity estimate (log intensity, higher = more binding, comparable within an allelic series).

And the binding signal (HOXA2 [15])?
The binding signal was 7.13 upbm affinity estimate (log intensity, higher = more binding, comparable within an allelic series).

What about the binding signal (HOXB6 [8]) of the same sequence?
The binding signal was 8.84 upbm affinity estimate (log intensity, higher = more binding, comparable within an allelic series).
